NPC1 promoter act – qHTS Assay for NPC1 Promoter Activators; actives 2.4% (n = 320,000); AID 485313, 2010; Huh7 NPC1 promoter luciferase reporter, 24 h; Potency, µM (titrated, usually from 9.22 µM), inactives show at the top dose activation, actives largely listed as activators; also: % of control where 0% means no effect; nearly all actives have a fitted effect of over 60% in size
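In 1536-well qHTS, Huh7 cells harboring an NPC1 promoter–luciferase construct received compound for 24 h; activation was quantified by luminescence following luciferase reagent addition.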
SMN2 splice up – qHTS Assay for Enhancers of SMN2 Splice Variant Expression. HEK293 SMN2-luciferase splicing reporter, luminescence, 30-36 h. Potency, µM (top dose mostly 46.1 µM), for inactives: at the highest dose activity change, positive = activation, actives largely listed as activators. actives 2.8% (n = 210,000); also: % of control where 0% means no effect; nearly all actives have a fitted effect of over 55% in size
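qHTS luciferase splicing reporter: luminescence rises when SMN2 exon 7 is included in transfected HEK293 cells. Compound exposure lasted 30-36 h at 37C, with 4.5 mM final sodium butyrate as control, followed by a ONE-Glo read.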
FLuc modulator – qHTS profiling assay for firefly luciferase inhibitor/activator using purifed enzyme and Km concentrations of substrates (counterscreen for miR-21 project); Luciferin 4-monooxygenase (Photinus pyralis), P08659; purified FLuc, Km substrates, luminescence inhibition; Potency, µM (titrated, usually from 57.5 µM), without a hit: top-dose activity change, negative = inhibition, actives largely listed as inhibitors; actives 6.9% (n = 360,000); AID 588342, 2011;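 also: plate controls were vehicle for no effect and reference inhibitor for full effect; nearly all actives have a fitted effect of over 55% in size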
Target sequence (P08659 whole entry, looked up): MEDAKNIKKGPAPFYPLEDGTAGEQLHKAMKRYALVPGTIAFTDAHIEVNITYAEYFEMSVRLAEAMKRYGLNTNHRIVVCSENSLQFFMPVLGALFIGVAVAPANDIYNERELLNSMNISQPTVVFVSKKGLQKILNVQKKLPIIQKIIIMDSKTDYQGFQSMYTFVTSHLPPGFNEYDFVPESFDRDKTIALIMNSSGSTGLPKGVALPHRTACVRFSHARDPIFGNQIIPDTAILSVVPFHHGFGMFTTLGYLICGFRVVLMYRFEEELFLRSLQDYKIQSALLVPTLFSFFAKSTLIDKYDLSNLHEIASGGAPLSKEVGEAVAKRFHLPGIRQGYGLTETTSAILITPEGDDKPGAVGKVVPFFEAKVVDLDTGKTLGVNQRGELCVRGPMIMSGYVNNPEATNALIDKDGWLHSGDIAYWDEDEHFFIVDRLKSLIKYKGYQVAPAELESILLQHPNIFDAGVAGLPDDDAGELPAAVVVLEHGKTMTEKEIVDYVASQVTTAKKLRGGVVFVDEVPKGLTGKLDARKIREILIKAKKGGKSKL
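Purified P. pyralis luciferase, 10 nM final, with Km-level 10 uM D-luciferin and 10 uM ATP in 50 mM Tris acetate pH 7.5, 10 mM Mg acetate, 0.01% Tween-20, 0.05% BSA; 6-point qHTS titration about 60 µM downward; luminescence read.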
Rab9 prom act – qHTS Assay for Rab9 Promoter Activators. Huh7 Rab9 promoter-luciferase reporter, luminescence, 24 h. Potency, µM (doses to about 9.22 µM), inactives show at the top dose activation, negative = inhibition, usual class: activators. actives 2.8% (n = 320,000). AID 485297, 2010; also: % of control where 0% means no effect; nearly all actives have a fitted effect of over 60% in size
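Luciferase signal after 10 min detection reagent at ambient indicates Rab9 promoter upregulation; stably transfected Huh7 cells were treated 24 h with compound in DMSO at 37 °C, 5% CO2.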
ELG1 genotox – qHTS screen for small molecules that induce genotoxicity in human embryonic kidney (HEK293T) cells expressing luciferase-tagged ELG1; Potency, µM (doses to about 46 µM), for inactives: at the highest dose activity change, positive = activation, most hits filed as activators; actives 1.3% (n = 330,000); HEK293T ELG1-luciferase reporter, luminescence, 16 h; also: % of control where 0% means no effect; nearly all actives have a fitted effect of over 60% in size
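After overnight (16 hr) compound treatment at 37 °C, ELG1-luciferase HEK293T cells were lysed with ONE-Glo; luminescence quantified 30 min later at room temperature.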
Active calls of the source: *; [ ] = dose if it differs, or a comment. This is a sample that favours compounds with a hit; in the whole collection about 7.5% have one here. Calls follow the shape of the dose curve; as a rule, active = well fitted curve in the direction sought with a large enough effect; inconclusive = small, poorly fitted or top-dose-only effect, or another doubt; inactive = no such curve, though single readings can be large; an effect the other way counts as inactive or inconclusive. Potency is read from the fitted curve at half-maximal effect.

`CCOC(=O)Cn1nc(C)c(NC(=O)c2ccc(Cl)c([N+](=O)[O-])c2)c1C` gave NPC1 promoter act -5.0%, SMN2 splice up 4.2%, FLuc modulator 4.8%, Rab9 prom act 7.2% and ELG1 genotox -1.0%.
For COc1ccc(NC(=O)c2ccccn2)cc1OC the results were NPC1 promoter act inconclusive, SMN2 splice up inconclusive, FLuc modulator 16.9µM*, Rab9 prom act 3.98µM* and ELG1 genotox inconclusive.
For Cc1ccc(-c2nc3ccc(Cl)cc3c(=O)n2O)cc1 the results were NPC1 promoter act 1.3%, FLuc modulator -15.2%, Rab9 prom act -1.6% and ELG1 genotox -4.6%.
Cc1ccc(-c2nc(-c3ccncc3)no2)c(Cl)c1 was read as NPC1 promoter act 0.631µM*, FLuc modulator 0.477µM*, Rab9 prom act inconclusive and ELG1 genotox 0.461µM*.
COc1ccc(S(=O)(=O)N/N=C(/C)c2cccc(NC(=O)c3ccccc3Cl)c2)cc1 was read as NPC1 promoter act -2.7%, SMN2 splice up -3.3%, FLuc modulator 26.9µM*, Rab9 prom act -0.5% and ELG1 genotox -3.2%.
`Cc1ccc(/C=N/NC(=O)c2cc(C)oc2C)o1` gave NPC1 promoter act 7.8%, SMN2 splice up -4.8%, FLuc modulator inconclusive, Rab9 prom act 10.7% and ELG1 genotox 3.8%.
`CCC(C)(C)C1CCC(=NNc2nc3ccccc3[nH]2)CC1` (stereo unspecified) gave NPC1 promoter act 6.0%, SMN2 splice up 1.3%, FLuc modulator 12µM*, Rab9 prom act 7.4% and ELG1 genotox 2.4%.
Screening CCOC(=O)c1c(C)[nH]c(C(=O)Nc2ccc(C)c(Cl)c2)c1C returned NPC1 promoter act 2µM*, SMN2 splice up 11.2µM*, FLuc modulator 2.39µM*, Rab9 prom act 3.98µM* and ELG1 genotox inconclusive.
For COCCN(C(=O)CSc1nnc(Nc2ccc(C)cc2)s1)c1c(N)n(CC(C)C)c(=O)[nH]c1=O the results were NPC1 promoter act -2.0%, SMN2 splice up 11.8%, FLuc modulator 10.7µM*, Rab9 prom act -1.0% and ELG1 genotox 2.2%.
Cc1cc(C(=O)CN2C(=O)C(=O)N(CCC3=CCCCC3)C2=O)c(C)n1C was read as ELG1 genotox -5.0%.
For CCOc1ccc(OCCSc2nc3ccccc3o2)cc1 the results were NPC1 promoter act 6.9%, SMN2 splice up 4.4%, FLuc modulator -18.0%, Rab9 prom act -1.6% and ELG1 genotox 9.6%.
Screening CN(C)/C=N/c1ncc(C(=O)c2ccccc2)s1 returned NPC1 promoter act 2.82µM*, SMN2 splice up 14.1µM*, FLuc modulator 15.1µM*, Rab9 prom act 3.16µM* and ELG1 genotox 9.2µM*.
For Cc1ccc(CSc2n[nH]c(N)n2)cc1 the results were NPC1 promoter act 0.2%, FLuc modulator 2.3%, Rab9 prom act -1.4% and ELG1 genotox 2.5%.
`O=C(c1cc2cc(Cl)ccc2[nH]1)N1CCN(c2ccccn2)CC1` gave NPC1 promoter act -5.4%, FLuc modulator 5.0%, Rab9 prom act -1.6% and ELG1 genotox -3.1%.
For COc1cc(C)c2c(=O)cc(-c3ccccc3)oc2c1 the results were SMN2 splice up 11.2µM*.
Screening ICCc1ccccc1 returned SMN2 splice up -7.7%.
CCOC(=O)/C=C/C(=O)OCC(=O)Nc1ccc([N+](=O)[O-])cc1 was read as NPC1 promoter act -0.6%, FLuc modulator 6.4%, Rab9 prom act -3.7% and ELG1 genotox -3.0%.
`CCOC(=O)c1c(N)sc2c(OC)c(Br)ccc12` gave SMN2 splice up -10.1% and FLuc modulator 19µM*.
`COc1ccc(NC(=O)c2coc3ccccc23)cc1OC` gave NPC1 promoter act inconclusive, SMN2 splice up 20.2%, FLuc modulator 13.5µM*, Rab9 prom act inconclusive and ELG1 genotox inconclusive.
For CNc1nc(-c2c(C)n(C)c3ccc(OC)cc23)cs1 the results were NPC1 promoter act -3.3%, FLuc modulator 1.2%, Rab9 prom act inconclusive and ELG1 genotox -0.1%.
Screening COc1ccc(CCNC(=O)c2ccc3c(c2)OCCO3)cc1 returned NPC1 promoter act inconclusive, SMN2 splice up inconclusive, FLuc modulator 9.53µM*, Rab9 prom act 3.16µM* and ELG1 genotox inconclusive.
For Oc1cccc(N2Cc3ccccc3C2)c1 the results were NPC1 promoter act -0.5%, FLuc modulator inconclusive, Rab9 prom act -0.8%[1.84 µM] and ELG1 genotox 10.7%.
For COc1ccc(C(=O)Nc2cccc(OC)c2)cc1 the results were NPC1 promoter act 2µM*, SMN2 splice up 2.82µM*, FLuc modulator 6.75µM*, Rab9 prom act 1.26µM* and ELG1 genotox 2.31µM*.
Screening Cc1ccsc1/C=N/NC(=O)c1cccs1 returned NPC1 promoter act inconclusive, FLuc modulator 10.7µM*, Rab9 prom act inconclusive and ELG1 genotox inconclusive.
`O=c1oc(-c2ccccc2NS(=O)(=O)c2ccccc2)nc2ccccc12` gave NPC1 promoter act -0.4%, SMN2 splice up -16.5%, FLuc modulator -0.5%, Rab9 prom act -4.4% and ELG1 genotox 0.2%.
Cc1cccc(-n2ncc3c(NCc4ccccc4)ncnc32)c1 was read as NPC1 promoter act -16.4%, SMN2 splice up 10µM*, FLuc modulator -17.4%, Rab9 prom act -3.9% and ELG1 genotox 18.4µM*.
Screening COc1cccc(NC(=O)Nc2cccnc2)c1 returned NPC1 promoter act 17.4%, FLuc modulator 16.9µM*, Rab9 prom act 4.6% and ELG1 genotox 1.6%.
For CCc1nnc(NC(=O)CSc2nc(-c3ccc(F)cc3)cc(-c3ccccc3)c2C#N)s1 the results were NPC1 promoter act -2.4%, FLuc modulator inconclusive, Rab9 prom act -1.1% and ELG1 genotox 5.5%.
`CCc1ccc(Nc2ncc3c(n2)CC(C)CC3=O)cc1` (stereo unspecified) gave NPC1 promoter act 2µM*, FLuc modulator inconclusive, Rab9 prom act 1.26µM* and ELG1 genotox inconclusive.
CCOc1ccc(N(C)C(=O)C2CCN(S(=O)(=O)c3c(C)noc3/C=C/c3ccc(C)cc3)CC2)cc1 was read as FLuc modulator 0.9%.
CC(C)(C)OC(=O)N1CCC(NC(=O)c2nc[nH]c2C(=O)N2CCN(c3ccccc3)CC2)CC1 was read as ELG1 genotox -0.9%.
For COc1cc(NC(=O)c2cccs2)c(C(=O)OCC(=O)c2cc(C)n(-c3ccccc3)c2C)cc1OC the results were NPC1 promoter act -17.0%, SMN2 splice up 12.8%, FLuc modulator 5.36µM*, Rab9 prom act -20.4% and ELG1 genotox -6.6%.
Screening CCN(CC)c1ccc2nc3ccc(N)cc3[n+](-c3ccccc3)c2c1 returned NPC1 promoter act -36.0%, FLuc modulator 13.5µM*, Rab9 prom act -33.6% and ELG1 genotox -2.7%.

Bioassay records (PubChem)
